Tau fluor cs = Counterscreen qHTS for Inhibitors of Tau Fibril Formation, Fluorescence Polarization; tau K18 P301L Alexa594 fluorescence, heparin fibrillization; Potency, µM (top dose mostly 57.7 µM), for inactives: at the highest dose activity change, negative = decrease; 280,000 compounds, 0.93% hits; further: nearly all actives have a fitted effect of over 55% in size
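Human K18 P301L tau (15 uM unlabeled plus 0.24 uM Alexa 594-labeled, final) in 100 mM sodium acetate pH 7 was mixed with compound and 20 uM heparin and incubated 6 hr at 37 C.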
Tau ThT inhib = qHTS for Inhibitors of Tau Fibril Formation, Thioflavin T Binding. Microtubule-associated protein tau (Homo sapiens), P10636. recombinant tau K18 P301L, heparin-induced fibrillization, ThT fluorescence. Potency, µM (series often up to 57.4 µM), without a hit: top-dose activity, negative = inhibition, actives largely listed as inhibitors. 270,000 compounds, 2.1% hits. AID 1460, 2008; further: nearly all actives have a fitted effect of over 55% in size
Target sequence (P10636 561-689 P618L limits assumed): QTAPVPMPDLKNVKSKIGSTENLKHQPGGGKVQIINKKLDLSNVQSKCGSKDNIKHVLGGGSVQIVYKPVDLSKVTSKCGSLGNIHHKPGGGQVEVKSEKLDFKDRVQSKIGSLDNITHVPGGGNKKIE
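ThT emission at 510 nm, taken 1 hr after adding 30 uM dye, quantifies aggregates formed when 20 uM heparin acts on human tau K18 P301L for 6 hr at 37 C.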
Sfp PPTase inh = qHTS Assay for Inhibitors of Bacillus subtilis Sfp phosphopantetheinyl transferase (PPTase). Potency, µM, for the others: largest response in the series, negative = inhibition, hits mostly inhibitors. 310,000 compounds, 3.5% hits. Biochemical Sfp PPTase activity, qHTS. 4'-phosphopantetheinyl transferase ffp (Bacillus subtilis), Q9F4F7. AID 1490, 2009;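 further: the enzyme is Sfp with the accession as filed and its product quenches rhodamine fluorescence; 0% = enzyme reaction without inhibitor and -100% = no enzyme wells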
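After 15 min at room temperature with compound, 15 nM Sfp received 5 uM rhodamine-CoA plus 12.5 uM BHQ-2-ybbR (50 mM Hepes pH 7.6, 10 mM MgCl2). Rate came from the fluorescence difference over 30 min, ex 525/em 598 nm.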
PLK1 PBD block = qHTS for Inhibitors of PLK1-PDB (polo-like kinase 1 - polo-box domain): Primary Screen; Serine/threonine-protein kinase PLK1 (Homo sapiens), P53350; Plk1 PBD binding of FITC phosphopeptide, fluorescence polarization; Potency, µM, inactives show max response, negative = inhibition, usual class: inhibitors; 360,000 compounds, 2.8% hits; further: series mostly up to about 57 µM; nearly all actives have a fitted effect of over 65% in size
Tau fibril FP = qHTS for Inhibitors of Tau Fibril Formation, Fluorescence Polarization; Microtubule-associated protein tau (Homo sapiens), P10636; K18 P301L tau heparin fibrillization, Alexa594 FP, 6 h; Potency, µM (doses to about 57.7 µM), inactives show at the highest dose activity, negative = inhibition, hits mostly inhibitors; 280,000 compounds, 0.39% hits; AID 1468, 2008; further: nearly all actives have a fitted effect of over 55% in size
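K18 P301L tau (15 uM unlabeled/0.24 uM Alexa 594-labeled, final) + compound + heparin 20 uM final; 100 mM NaOAc pH 7; 6 hr 37 C; ThT 30 uM final added, 1 hr RT; FP ex 555/em 632 nm.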
VDR inh = Inhibitors of the vitamin D receptor (VDR): qHTS | Vitamin D3 receptor (Homo sapiens), P11473 | VDR-SRC2-3 peptide fluorescence polarization, 2 h | Potency, µM, without a hit: max response, negative = inhibition, actives largely listed as inhibitors | 400,000 compounds, 0.93% hits
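Compounds are added to VDR with labelled SRC2-3 coactivator peptide and held 2 h at room temperature. Inhibition of the VDR–peptide interaction is then read as a change in fluorescence polarization.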
An asterisk follows results filed as active; ? = inconclusive; · = no result given; [ ] = another dose, or the depositor's remark. Sampled rows, rich in hits. Any-hit rate of the full collection: about 6%. The call rests on the fitted dose curve; in most records, active means well fitted curve in the direction sought with a large enough effect; inconclusive means small, poorly fitted or top-dose-only effect, or another doubt; inactive means no such curve, though single readings can be large; an effect the other way counts as inactive or inconclusive. Unless noted, on the % scale 0 is the no-effect control and ±100 the full control effect; potency means the concentration at half of the fitted maximal effect.

SMILES	Tau fluor cs	Tau ThT inhib	Sfp PPTase inh	PLK1 PBD block	Tau fibril FP	VDR inh
CCOC(=O)NC(=O)CSc1cc(C)c2cc(C)cc(C)c2n1	-10%	?	45µM*	-22%	-1%	-11%
C/C(CC(=O)Nc1ccc(Cl)cc1C(F)(F)F)=N\NC(=O)c1ccccn1	·	·	-18%	-7%	·	-16%
COc1cccc(CN(C(=O)c2oc3cc(C)ccc3c2C)C2CCS(=O)(=O)C2)c1 (stereo not drawn)	-17%	-14%	·	·	8%	3%
CCOC(=O)c1c(-c2ccccc2)csc1NC(=O)CSc1nnc(C)s1	-24%	?	1%	1%	-2%	-10%
CCOP(=O)(OCC)C(C#N)=C1SCN(c2ccc(Cl)cc2)CS1	-25%	2µM*	?	27µM*	?	?
CC(C)c1nc(Cl)c(C#N)c2c1CSC(C)(C)C2	1%	-5%	-3%	-8%	9%	-3%
CCc1nn2c(=O)c(S(=O)(=O)Nc3ccc(C)c(C)c3)c(C)nc2s1	-8%	-2%	·	·	-10%	-9%
O=C1c2ccccc2-c2onc3c(Br)cc(NC4CCCCC4)c1c23	-12%	11µM*	·	·	?	-19%
O=C(CN1c2ccccc2Sc2ccccc21)NNC(=O)Nc1ccc(Cl)cc1	5.6µM*[quencher]	·	-17%	0%	11%	14%
Cc1ccc(/C=C/C(=O)OCc2nc(N)nc(Nc3ccccc3C)n2)o1	-14%	-15%	79µM*	2%	2%	-19%
CNc1cnn(-c2ccccc2)c(=O)c1Cl	3%	3%	21%	11µM*	-7%	-19%
O=S1(=O)C2CC3C=CC2(O3)C(O)C(Cc2ccccc2)N1Cc1cccc(F)c1 (stereo not drawn)	·	·	8%	·	·	-6%
O=C(N/N=C/c1cccnc1)c1ccc(Cl)c(Cl)c1	·	·	·	1%	·	0%
Cc1ccc(S(=O)(=O)N2[C@@H](c3ccc(Br)cc3)C(C(=O)O)=CC[C@H]2c2ccc(Cl)c(Cl)c2)cc1	·	·	·	24µM*	·	?
CSc1nn(CCc2ccncc2)c(=S)s1	0%	-2%	50µM*	-11%	-1%	0%
S=c1[nH]cc(-c2ccccc2)[nH]1	1%	-2%	-2%	-10%	1%	-23%
CCOCCC(=O)Nc1ccc2c(c1)c(=O)n(C)n2CC=C(C)C	·	·	·	-5%	·	·
CCOC(=O)/C(C#N)=C1\CCCN1CC(N)=S	2%	?	35µM*	21µM*	-10%	?
Cc1cc(F)ccc1C(O)c1ncc(-c2cccc3ccccc23)[nH]1 (stereo not drawn)	·	·	·	5%	·	·
Cc1ccc(/C=C/C2=Cc3c(sc(NC(=O)CSc4n[nH]c(N)n4)c3C#N)C(C)(C)C2)o1	-28%	?	2.5µM*	·	?	·
CC(=O)c1cc(-c2ccc(F)cc2)n(CCC(=O)Nc2nc3ccc(C)cc3s2)c1C	0%	7%	·	·	15%	7%
COc1cc2ccccc2cc1C(=O)NC(=S)Nc1ccc(C(=O)O)cc1	·	·	-24%	30µM*	·	-1%
O=C(NCCc1ccccc1)c1ccc(CS(=O)(=O)Cc2ccccc2Cl)o1	-18%	-10%	·	·	5%	-5%
CCOc1ccc(C(=O)N/N=C(/C)C2C(=O)c3ccccc3C2=O)cc1	-20%	1.8µM*	7%	0%	1%	-17%
CCCCCCC1Cc2cc(OC)c(OC)cc2C(C(C(=O)OCC)C(=O)OCC)O1 (stereo not drawn)	-16%[11.6 µM]	-11%[11.5 µM]	4%	·	3%[11.6 µM]	·
O=C(NCCN1CCN(c2ccccc2)CC1)c1ccccc1F	·	·	4%	24µM*	·	-21%
CC(C)Oc1ccc(C(=O)NCC(c2ccc(N(C)C)cc2)N2CCCC2)cc1 (stereo not drawn)	-12%	?	·	·	-3%	6%
O=C(Cn1c(=O)oc2ccccc21)Nc1nc(-c2ccccc2)cs1	-12%	3%	2%	-1%	-15%	5%

Screening data (PubChem)
